Assay results from PubChem BioAssay (Tox21).
Values without a mark were called inactive. Inconclusive results are not listed. A call without a number means that no potency is given here. Calls of active or inactive are those of the source. Unless noted, the call rests on the fitted dose curve.

What was measured:
[1] = Nuclear factor erythroid 2-related factor 2/antioxidant responsive element (Nrf2/ARE) small molecule agonists: qHTS cell viability counter screen in human keratinocytes (AID 1919968; active means well fitted curve in the direction sought with a large enough effect in the repeat runs; an effect the other way counts as inactive or inconclusive; further: nearly all actives have a fitted effect of over 55% in size)
Summary of the method: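 KeratinoSens HaCaT cells, 1,500/well, preincubated 5 h, then exposed to compounds in DMSO for 23 h at 37 C/5% CO2. Viability read as CellTiter-Fluor fluorescence after 1 h, in the same wells as the ARE-luciferase read.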

[2] = Nuclear factor erythroid 2-related factor 2/antioxidant responsive element (Nrf2/ARE) small molecule agonists: luciferase reporter gene qHTS assay in human keratinocytes (AID 1919969); further: nearly all actives have a fitted effect of over 35% in size; further: potency means the concentration at half of the fitted maximal effect
[3] = target: Gonadotropin-releasing hormone receptor (Homo sapiens) (UniProt P30968); assay: Human gonadotropin-releasing hormone receptor (GnRHR) small molecule agonists, calcium flux assay in GnRHR-HEK293 cells (AID 1920063); further: nearly all actives have a fitted effect of over 35% in size
Chain of Gonadotropin-releasing hormone receptor (Homo sapiens) (P30968 whole entry, looked up): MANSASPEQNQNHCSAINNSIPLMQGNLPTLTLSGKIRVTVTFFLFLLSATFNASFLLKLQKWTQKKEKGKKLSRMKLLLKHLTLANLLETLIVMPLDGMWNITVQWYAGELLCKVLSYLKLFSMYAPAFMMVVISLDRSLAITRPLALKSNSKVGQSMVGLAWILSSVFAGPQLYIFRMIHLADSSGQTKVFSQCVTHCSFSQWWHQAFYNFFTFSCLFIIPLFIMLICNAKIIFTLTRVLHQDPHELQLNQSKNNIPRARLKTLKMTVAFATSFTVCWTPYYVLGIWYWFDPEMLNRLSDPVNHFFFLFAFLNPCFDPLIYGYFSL
Summary of the method: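 HEK293 cells stably expressing human GnRHR were dye-loaded for 1 h at 37 C. Compound was added in agonist mode and fluorescence (Ex/Em 480/540) recorded kinetically for 3 min. Fifteen concentrations, triplicates.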

[4] = target: KiSS-1 receptor (Homo sapiens) (UniProt Q969F8); assay: Human kisspeptin (KISS1R) small molecule agonists, calcium flux assay in KISS1R-HEK293 cells (AID 1920064; active means well fitted curve in the direction sought with a large enough effect in the repeat runs; an effect the other way counts as inactive or inconclusive)
Chain of KiSS-1 receptor (Homo sapiens) (Q969F8 whole entry, looked up): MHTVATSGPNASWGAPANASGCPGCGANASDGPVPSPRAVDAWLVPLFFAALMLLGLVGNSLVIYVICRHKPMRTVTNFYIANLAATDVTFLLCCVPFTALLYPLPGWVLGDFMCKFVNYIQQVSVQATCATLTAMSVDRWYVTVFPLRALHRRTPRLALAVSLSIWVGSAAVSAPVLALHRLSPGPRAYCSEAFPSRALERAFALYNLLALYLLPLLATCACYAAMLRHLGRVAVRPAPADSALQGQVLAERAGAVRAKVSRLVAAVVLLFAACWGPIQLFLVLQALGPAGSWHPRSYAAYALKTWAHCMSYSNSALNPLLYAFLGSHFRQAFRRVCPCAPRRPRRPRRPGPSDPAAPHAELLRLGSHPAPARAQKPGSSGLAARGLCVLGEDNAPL
Summary of the method: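 HEK293 cells stably expressing human KISS1R were loaded with calcium dye for 1 h at 37 C, then given compound; fluorescence (Ex/Em 480/540) was read kinetically for 3 min. Fifteen concentrations, triplicate.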

[5] = G protein-coupled receptor (GPCR) small molecule agonists, calcium flux assay: HEK293 wild type cell line counter screen (AID 1920065)
Summary of the method: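 Wild-type HEK293 cells plated 18 h, loaded with calcium dye 1 h at 37 C, then compounds added in agonist mode (ATP as positive control). Kinetic fluorescence Ex/Em 480/540 recorded 3 min at 1 sec intervals; 15 concentrations, triplicate.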

[6] = p53 small molecule agonists, cell-based qHTS assay with human liver microsomes (AID 1963577);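 further: p53 response element beta-lactamase reporter cells with liver microsomes plus NADPH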
Summary of the method: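 With metabolic activation: human liver microsomes (0.5 mg/mL final) plus NADPH (0.5 mg/mL final) added alongside compounds to p53RE-bla cells; 16 h 37 C exposure; beta-lactamase read by LiveBLAzer fluorescence.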

[7] = p53 small molecule agonists, cell-based qHTS assay with rat liver microsomes (AID 1963578)
Summary of the method: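 Metabolic activation by rat liver microsomes and NADPH, each 0.5 mg/mL final, added right after compounds to p53RE-bla reporter cells (4,000/well, plated 5 h earlier). 16 h at 37 C, then LiveBLAzer substrate for 2 h at room temperature in the dark; fluorescence read-out.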

[8] = p53 small molecule agonists, cell-based qHTS assay with human liver microsomes: qHTS cell viability counter screen (AID 1963579); further: nearly all actives have a fitted effect of over 45% in size
Summary of the method: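 Metabolic activation used human liver microsomes and NADPH, both 0.5 mg/mL final, over 16 hours at 37 C on p53RE-bla cells (4,000/well). Cytotoxicity measured by CellTiter-Glo luminescence, 30 min at room temperature.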

[9] = p53 small molecule agonists, cell-based qHTS assay with rat liver microsomes: qHTS cell viability counter screen (AID 1963580); further: nearly all actives have a fitted effect of over 45% in size
Summary of the method: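 HCT-116 p53RE-bla, 4,000 cells/well, 5 h pre-incubation; cpd + rat liver microsomes 0.5 mg/mL + NADPH 0.5 mg/mL (final); 16 h, 37 C; CellTiter-Glo, 30 min RT; luminescence.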

[10] = p53 small molecule agonists, cell-based qHTS assay: qHTS cell viability counter screen (AID 1963581); further: nearly all actives have a fitted effect of over 45% in size
Summary of the method: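 p53RE-bla HCT-116 cells, compounds added 5 h after plating and incubated 16 h at 37 C. Cytotoxicity measured in the same wells as intracellular ATP by CellTiter-Glo luminescence after 30 min at room temperature.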

[11] = p53 small molecule agonists, cell-based qHTS assay (AID 1963582; active means well fitted activation curve with a large enough effect in the signal ratio in the repeat runs, not every such curve was filed as active; the % refers to the signal ratio)
Summary of the method: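 p53RE-bla reporter cells, compounds added in DMSO after 5 h plating, incubated 16 h at 37 C. Beta-lactamase read via 2 h room-temperature LiveBLAzer B/G FRET substrate, fluorescence intensity.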

[12] = target: 5-hydroxytryptamine receptor 2A (Homo sapiens) (UniProt P28223); assay: 5-hydroxytryptamine receptor 2A (HTR2A) small molecule agonists, cell-based qHTS assay (AID 1963587); further: nearly all actives have a fitted effect of over 30% in size
Chain of 5-hydroxytryptamine receptor 2A (Homo sapiens) (P28223 whole entry, looked up): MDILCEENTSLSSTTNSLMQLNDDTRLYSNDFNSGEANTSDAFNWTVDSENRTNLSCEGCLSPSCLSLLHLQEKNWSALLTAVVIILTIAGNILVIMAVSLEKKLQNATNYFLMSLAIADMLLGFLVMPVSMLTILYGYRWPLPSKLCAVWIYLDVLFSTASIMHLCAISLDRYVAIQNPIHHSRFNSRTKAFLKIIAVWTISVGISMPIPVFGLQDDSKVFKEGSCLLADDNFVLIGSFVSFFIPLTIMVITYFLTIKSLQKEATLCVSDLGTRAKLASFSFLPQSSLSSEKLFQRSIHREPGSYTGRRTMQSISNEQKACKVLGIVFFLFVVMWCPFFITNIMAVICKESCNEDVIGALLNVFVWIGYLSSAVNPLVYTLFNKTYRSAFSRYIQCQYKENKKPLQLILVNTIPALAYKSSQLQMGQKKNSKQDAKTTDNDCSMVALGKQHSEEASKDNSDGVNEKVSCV
Summary of the method: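 Kinetic calcium-flux fluorescence (2 min, 1 sec intervals) after compound addition in agonist mode. HTR2A-CHO cells were cultured 18 h, then dye-loaded 1 h at 37 C.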

[13] = target: Muscarinic acetylcholine receptor M1 (Homo sapiens) (UniProt P11229); assay: Cholinergic receptor muscarinic 1 (CHRM1) small molecule antagonists, cell-based qHTS assay (AID 1963588); further: nearly all actives have a fitted effect of over 40% in size
Chain of Muscarinic acetylcholine receptor M1 (Homo sapiens) (P11229 whole entry, looked up): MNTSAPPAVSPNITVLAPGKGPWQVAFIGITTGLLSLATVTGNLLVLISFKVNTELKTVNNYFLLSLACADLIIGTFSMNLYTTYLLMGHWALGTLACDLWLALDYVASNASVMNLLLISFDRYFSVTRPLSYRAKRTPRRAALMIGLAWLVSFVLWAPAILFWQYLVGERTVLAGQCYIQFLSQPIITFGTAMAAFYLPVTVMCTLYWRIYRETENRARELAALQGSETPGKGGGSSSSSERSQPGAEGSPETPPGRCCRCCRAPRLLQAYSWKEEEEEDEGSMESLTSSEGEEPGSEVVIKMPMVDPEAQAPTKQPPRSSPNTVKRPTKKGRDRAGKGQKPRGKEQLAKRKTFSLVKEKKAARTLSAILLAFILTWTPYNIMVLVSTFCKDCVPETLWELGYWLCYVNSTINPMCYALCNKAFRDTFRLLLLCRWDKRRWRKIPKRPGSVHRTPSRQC
Summary of the method: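 CHRM1-CHO calcium-flux assay, antagonist mode. Cells were seeded 18 h, dye-loaded 1 h at 37 C and given compound for 5 min at RT, then acetylcholine was added at 50nM. FDSS fluorescence was read 3 min; 15 concentrations, three runs.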

[14] = target: Muscarinic acetylcholine receptor M1 (Homo sapiens) (UniProt P11229); assay: Cholinergic receptor muscarinic 1 (CHRM1) small molecule agonists, cell-based qHTS assay (AID 1963589); further: nearly all actives have a fitted effect of over 35% in size
Summary of the method: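 CHO cells stably expressing human CHRM1 were loaded with calcium dye for 1 h at 37 C, then compound was added in agonist mode. Intracellular calcium fluorescence was followed kinetically at 1 s intervals. Fifteen concentrations were tested in three independent runs.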

[15] = cAMP Responsive Elements (CRE) small molecule agonists, cell-based qHTS assay (AID 1963590)
Summary of the method: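 CRE-bla HEK 293T cells, 2,000/well in DMEM with 10% dialyzed FBS and 25 mM HEPES, pre-incubated 18 h at 37 C, then exposed to compound 3 h at 37 C. Beta-lactamase reporter read with LiveBLAzer B/G FRET substrate after 2 h at room temperature.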

[16] = cAMP Responsive Elements (CRE) small molecule antagonists, cell-based qHTS assay (AID 1963591; active means well fitted inhibition curve with a large enough effect in the signal ratio in the repeat runs, not every such curve was filed as active; the % refers to the signal ratio)
Summary of the method: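 CRE-bla HEK293T cells plated 18 h, then given compound plus NKH477 at 0.25 uM final for 3 h at 37C. Beta-lactamase reporter read with LiveBLAzer B/G FRET substrate after 2 h at room temperature.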

[17] = target: Beta-2 adrenergic receptor (Homo sapiens) (UniProt P07550); assay: Adrenergic beta2 receptor (ADRB2) small molecule antagonists, cell-based qHTS assay (AID 1963592); further: series mostly up to about 92 µM; nearly all actives have a fitted effect of over 50% in size
Chain of Beta-2 adrenergic receptor (Homo sapiens) (P07550 whole entry, looked up): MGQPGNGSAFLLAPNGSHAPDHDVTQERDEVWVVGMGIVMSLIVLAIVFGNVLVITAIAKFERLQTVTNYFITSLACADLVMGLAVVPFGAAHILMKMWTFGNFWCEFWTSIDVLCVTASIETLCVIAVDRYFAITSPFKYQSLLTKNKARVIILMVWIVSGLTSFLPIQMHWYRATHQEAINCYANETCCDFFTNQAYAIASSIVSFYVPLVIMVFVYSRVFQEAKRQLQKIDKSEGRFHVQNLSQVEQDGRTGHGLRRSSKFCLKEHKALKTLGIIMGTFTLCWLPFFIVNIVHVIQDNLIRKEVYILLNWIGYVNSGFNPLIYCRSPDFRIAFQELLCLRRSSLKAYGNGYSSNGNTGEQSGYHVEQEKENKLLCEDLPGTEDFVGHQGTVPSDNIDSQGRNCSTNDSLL
Summary of the method: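 Cells (CHO, stable ADRB2 overexpression) incubated 18-20hr at 37C; compounds added from DMSO; agonist mix (1nM isoproterenol, 100uM IBMX, 25uM Ro-20-1724) added; 0.5hr RT; d2-cAMP and anti-cAMP-cryptate added; 1hr RT; 665/615 nm read.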

[18] = target: D(2) dopamine receptor (Homo sapiens) (UniProt P14416); assay: Dopamine D2 receptor (DRD2) small molecule agonists, cell-based qHTS assay (AID 1963594); further: nearly all actives have a fitted effect of over 35% in size
Chain of D(2) dopamine receptor (Homo sapiens) (P14416 whole entry, looked up): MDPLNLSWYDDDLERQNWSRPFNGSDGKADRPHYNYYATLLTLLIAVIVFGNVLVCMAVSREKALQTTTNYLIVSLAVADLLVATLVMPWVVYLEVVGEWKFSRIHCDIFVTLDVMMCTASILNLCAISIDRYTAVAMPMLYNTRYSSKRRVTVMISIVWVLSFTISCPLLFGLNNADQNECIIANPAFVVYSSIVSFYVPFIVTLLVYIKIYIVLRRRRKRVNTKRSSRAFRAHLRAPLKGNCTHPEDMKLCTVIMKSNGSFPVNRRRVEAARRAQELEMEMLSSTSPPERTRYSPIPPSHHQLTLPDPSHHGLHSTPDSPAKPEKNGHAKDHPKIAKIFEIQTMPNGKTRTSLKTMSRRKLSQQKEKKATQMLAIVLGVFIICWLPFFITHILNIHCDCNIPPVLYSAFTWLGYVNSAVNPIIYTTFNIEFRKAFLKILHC
Summary of the method: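 cAMP accumulation in DRD2-HEK293 cells measured by HTRF after 1 h detection; compounds added 10 min before NKH477 (200nM […]) forskolin-analogue stimulation, 30 min at room temperature, with Ro20-1724 present at 0.1 mM final.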

[19] = target: D(2) dopamine receptor (Homo sapiens) (UniProt P14416); assay: Dopamine D2 receptor (DRD2) small molecule antagonists, cell-based qHTS assay (AID 1963595; active means well fitted inhibition curve with a large enough effect in the signal ratio in the repeat runs, with a control signal flat; the % refers to the signal ratio)
Summary of the method: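 Antagonist mode in DRD2-HEK293 cells: after compound addition with 0.1 mM Ro20-1724, cells received quinpirole (12 nM) and NKH477 (200 nM) for 30 min at room temperature; HTRF cAMP read after 1 h detection.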

| SMILES | Potency [1] | Potency [2] | Potency [3] | outcome [4] | outcome [5] | Potency [6] | Potency [7] | Potency [8] | Potency [9] | Potency [10] | Potency [11] | Potency [12] | Potency [13] | Potency [14] | Potency [15] | Potency [16] | Potency [17] | Potency [18] | Potency [19] |
| --- | --- | --- | --- | --- | --- | --- | --- | --- | --- | --- | --- | --- | --- | --- | --- | --- | --- | --- | --- |
| CCCCOc1cc(C(=O)OCCN(CC)CC)ccc1N | inactive | inactive | inactive | inactive | inactive | inactive | inactive | inactive | inactive | inactive | inactive | inactive | inactive | inactive | inactive | inactive | inactive | inactive | inactive |
| O=C(CS)Nc1ccccc1 | inactive | 29.8 µM (active) | inactive | inactive | inactive | inactive | inactive | inactive | inactive | inactive | inactive | inactive | inactive | inactive | inactive | inactive | inactive | inactive |  |
| O=C(C(Cl)Cl)N1CCOC12CCCCC2 | inactive | inactive | inactive | inactive | inactive | inactive | inactive | inactive | inactive | inactive | inactive | inactive | inactive | inactive | inactive | inactive | inactive |  | inactive |
| O=P(O)(O)OCC(O)CO (stereo unspecified) | inactive | inactive | inactive | inactive | inactive | inactive | inactive | inactive | inactive | inactive | inactive | inactive | inactive | inactive | inactive | inactive | inactive | inactive | inactive |
| C=CC1CC2C=CC1C2 (stereo unspecified) | inactive | inactive | inactive | inactive | inactive | inactive | inactive | inactive | inactive | inactive | inactive | inactive | inactive | inactive | inactive | inactive | inactive | inactive | inactive |
| Cc1cc(NS(=O)(=O)c2ccc(N)cc2)nc(C)n1 | inactive | inactive | inactive | inactive | inactive | inactive | inactive | inactive | inactive | inactive | inactive | inactive | inactive | inactive | inactive | inactive | inactive | inactive | inactive |
| CC1(N)CCC(C(C)(C)N)CC1 (stereo unspecified) | inactive | inactive | inactive | inactive | inactive | inactive | inactive | inactive | inactive | inactive | inactive | inactive | inactive | inactive | inactive | inactive | inactive | inactive | inactive |
